Experiment [1] addresses Thyrotropin-releasing hormone receptor (Homo sapiens) (UniProt P34981). Nature of the experiment: qHTS assay to identify small molecule agonists of the thyrotropin-releasing hormone receptor (TRHR) signaling pathway (AID 1346891; calls by dose curve;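 note: HEK293 cells expressing TRHR with calcium dye readout; series mostly up to about 58 µM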). In outline: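 Overnight-plated (18 h, 37 °C, 5% CO2) TRHR-Hek293 cells; 2 h calcium dye at 37 °C; compound in DMSO; 3-min kinetic fluorescence read.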
For orientation: In qHTS, concentration-response curves come from the screen itself.

The nature of experiment [2]: Caspase-3/7 induction in HepG2 cells by small molecules, qHTS assay (AID 1346978). Note: nearly all actives have a fitted effect of over 15% in size. In outline:
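Wild-type HepG2 cells (2,000/well) were settled 5 h at 37 C, 5% CO2, then exposed to compounds in DMSO for 17 h. Caspase-3/7 activity was read by luminescence 30 min after adding Caspase-Glo 3/7 reagent at room temperature.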

Experiment [3] is described as follows: Caspase-3/7 induction in CHO-K1 cells by small molecules, qHTS cell viability counter screen (AID 1346979). Note: nearly all actives have a fitted effect of over 35% in size. Note: potency is the fitted concentration of half-maximal effect. The essentials:
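Multiplexed with Caspase-Glo 3/7 in CHO-K1 cells, this counter screen added CellTiter-Fluor after 16hr of compound exposure and recorded fluorescence 1hr later.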

Experiment [4] is described as follows: Caspase-3/7 induction in CHO-K1 cells by small molecules, qHTS assay (AID 1346980). Note: nearly all actives have a fitted effect of over 15% in size. The essentials: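 Wild-type cells were seeded at 1,500 per well and settled 5 hr at 37 C, 5% CO2, then exposed to DMSO-dissolved compounds for 17 hr. Caspase-Glo 3/7 reagent was added, and luminescence was read after 30min at room temperature.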
Experiment [5] has as its target Nuclear receptor subfamily 1 group I member 2 (Homo sapiens) (UniProt O75469). Nature of the experiment: Human pregnane X receptor (PXR) small molecule agonists, qHTS assay (AID 1346982). Note: nearly all actives have a fitted effect of over 35% in size. Note: potency is the fitted concentration of half-maximal effect. In outline:
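PXR-Luc HepG2 reporter cells (CYP3A4-driven luciferase) in 5% charcoal-stripped FBS medium, plated 5 h before compound addition, then treated 24 h at 37C. Luciferase read by ONE-Glo luminescence after 30 min at room temperature.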

Experiment [6] deals with Cytochrome P450 2D6 (Homo sapiens) (UniProt P10635). Nature of the experiment: Cytochrome P450 Family 2 Subfamily D Member 6 (CYP2D6) small molecule antagonists: luciferase reporter qHTS assay (AID 1671196). Note: nearly all actives have a fitted effect of over 50% in size. Note: potency is the fitted concentration of half-maximal effect. In outline: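 Cell-free P450-Glo system: CYP2D6 with proluciferin substrate was pre-incubated with compound for 10 min, then reacted with NADPH regeneration for 1 h at room temperature. Luciferin product was detected after 20 min, and data were reported as relative luminescence units.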
In general terms: In a reporter assay the amount or activity of a reporter protein is the signal.

The target of experiment [7] is Cytochrome P450 2C19 (Homo sapiens) (UniProt P33261). In words: Cytochrome P450 Family 2 Subfamily C Member 19 (CYP2C19) small molecule antagonists: luciferase reporter qHTS assay (AID 1671197). Note: nearly all actives have a fitted effect of over 65% in size. Note: potency is the fitted concentration of half-maximal effect. In outline:
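P450-Glo CYP2C19 system: enzyme-substrate mix with compound 10 min at room temperature, then NADPH regeneration solution, 1 h at 37C. Proluciferin-to-luciferin conversion detected by luminescence after 20 min with detection reagent; ketoconazole as positive control.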

For experiment [8], the target named is Cytochrome P450 2C9 (Homo sapiens) (UniProt P11712). In words: Cytochrome P450 Family 2 Subfamily C Member 9 (CYP2C9) small molecule antagonists: luciferase reporter qHTS assay (AID 1671198). Note: nearly all actives have a fitted effect of over 50% in size. Note: potency is the fitted concentration of half-maximal effect. The essentials:
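CYP2C9 activity was measured with a P450-Glo proluciferin substrate. Enzyme–substrate mix was held with compound for 10 min at room temperature, then NADPH regeneration solution was added for 1 h at 37C. Luciferin product was read as luminescence.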

For experiment [9], the target named is Cytochrome P450 1A2 (Homo sapiens) (UniProt P05177). In words: Cytochrome P450 Family 1 Subfamily A Member 2 (CYP1A2) small molecule antagonists: luciferase reporter qHTS assay (AID 1671199). Note: nearly all actives have a fitted effect of over 50% in size. Note: potency is the fitted concentration of half-maximal effect. In outline:
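P450-Glo CYP1A2 enzyme–proluciferin substrate mix with compound 10 min at room temperature, then NADPH regeneration 1 h at room temperature. Luciferin detection reagent added, luminescence read after 20 min; furafylline positive control.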

The target of experiment [10] is Voltage-gated inwardly rectifying potassium channel KCNH2 (Homo sapiens) (UniProt Q12809). In words: Human Ether-a-go-go-Related Gene (hERG) channel small molecule antagonists: fluorescence cell-based qHTS assay (AID 1671200). Note: nearly all actives have a fitted effect of over 50% in size. Note: potency is the fitted concentration of half-maximal effect. The essentials:
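Cell line hERG-U2OS; dye FluxOR II, 1 h RT dark; Tl+ stimulus; ex 480/em 540 nm, read each second for 2 min.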
(The hERG channel carries a current that helps repolarise heart muscle cells.)

The nature of experiment [11]: Human pregnane X receptor (PXR) small molecule agonists, qHTS cell viability counter screen (AID 1346977). Note: nearly all actives have a fitted effect of over 50% in size. Note: potency is the fitted concentration of half-maximal effect. In outline: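 After a 5hr pre-incubation, PXR-Luc HepG2 cells received compounds plus positive control in DMSO and were kept 24hr at 37C. Cell viability was quantified by fluorescence from CellTiter-Fluor added for the final hour.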
Experiment [12] in a line: Caspase-3/7 induction in HepG2 cells by small molecules, qHTS cell viability counter screen (AID 1346981). Note: nearly all actives have a fitted effect of over 30% in size. Note: potency is the fitted concentration of half-maximal effect. In outline:
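Wild-type HepG2 cells, 2,000/well, settled 5 hr at 37 C, 5% CO2 before compound addition. Viability read by CellTiter-Fluor fluorescence, reagent added after 16 hr compound exposure, then 1 hr at 37C, in the same wells as the caspase read.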

The target in experiment [13] is Cytochrome P450 3A4 (Homo sapiens) (UniProt P08684). In words: Cytochrome P450 Family 3 Subfamily A Member 4 (CYP3A4) small molecule antagonists: luciferase reporter qHTS assay (AID 1671201). Note: nearly all actives have a fitted effect of over 50% in size. Note: potency is the fitted concentration of half-maximal effect. The essentials:
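Room-temperature assay throughout: 10 min compound–enzyme/substrate preincubation, 1 h reaction after NADPH regeneration solution, 20 min detection. Luciferin formed from proluciferin substrate is quantified by luminescence.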

Experiment [14] has as its target Nuclear receptor subfamily 1 group I member 2 (Rattus norvegicus) (UniProt Q9R1A7). In words: Rat pregnane X receptor (rPXR) activation by small molecules, qHTS assay (AID 1346983). Note: nearly all actives have a fitted effect of over 20% in size. The conditions noted are these: rPXR luciferase reporter cells, One-Glo luminescence, 24 h; max activation: active compounds read high. The essentials: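 Cell-based rPXR luciferase reporter assay, 2,000 cells per well, rested 5hr at 37 C before compound addition in DMSO, then 24 hr at 37 C. One-Glo reagent was added and luminescence read after 30 min at room temperature.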

Experiment [15] concerns the target Nuclear receptor subfamily 1 group I member 2 (Homo sapiens) (UniProt O75469). Nature of the experiment: CYP3A4 induction through human pregnane X receptor (PXR) by small molecules, qHTS assay (AID 1346984). Note: nearly all actives have a fitted effect of over 40% in size. In outline:
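DPX-2 HepG2 cells carrying a PXR response element and CYP3A4-promoter luciferase construct, treated with compounds 24 hr at 37C. Then P450-Glo CYP3A4 Luciferin-IPA substrate (3uM final) for 3 hr at 37C, One-Glo added, luminescence read.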

The target is the same in experiment [16]. In words: Human pregnane X receptor (PXR) activation by small molecules, qHTS assay (AID 1346985). Note: nearly all actives have a fitted effect of over 40% in size. In outline:
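DPX-2 cells (HepG2 co-transfected with a PXR response element and a CYP3A4-promoter luciferase construct) were seeded at 2,000 per well, rested 5 hr at 37C, then exposed to DMSO-dissolved compounds for 24 hr. Activation was read as luciferase luminescence.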

Drawing on PubChem BioAssay (Tox21), this text covers Potency, outcome and max activation for 8 molecules.

Unmarked numbers belong to inactive results. Results filed as inconclusive are left out. The source made the active and inactive calls. Unless noted, calls come from the whole dose curve; as a rule, active = well fitted curve in the direction sought with a large enough effect in the repeat runs; inconclusive = weak or mixed curves; inactive = no such curve, though single readings can be large; an effect the other way counts as inactive or inconclusive.
% is set by controls: 0 for no effect and ±100 for the full control effect.

Sequence of Cytochrome P450 2C19 (Homo sapiens) (P33261 whole entry, looked up): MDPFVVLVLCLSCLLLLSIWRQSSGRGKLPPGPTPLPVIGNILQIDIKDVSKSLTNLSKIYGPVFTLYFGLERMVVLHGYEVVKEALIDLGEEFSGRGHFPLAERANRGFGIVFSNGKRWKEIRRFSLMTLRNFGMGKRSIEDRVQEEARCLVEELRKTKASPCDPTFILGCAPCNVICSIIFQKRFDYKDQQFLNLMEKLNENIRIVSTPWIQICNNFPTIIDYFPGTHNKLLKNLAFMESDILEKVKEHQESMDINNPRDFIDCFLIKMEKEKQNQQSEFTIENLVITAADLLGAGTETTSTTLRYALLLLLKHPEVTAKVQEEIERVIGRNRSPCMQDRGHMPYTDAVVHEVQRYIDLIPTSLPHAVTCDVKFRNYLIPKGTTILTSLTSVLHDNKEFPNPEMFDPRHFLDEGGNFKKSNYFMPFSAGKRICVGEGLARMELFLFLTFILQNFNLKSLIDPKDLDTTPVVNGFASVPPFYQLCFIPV
Sequence of Cytochrome P450 3A4 (Homo sapiens) (P08684 whole entry, looked up): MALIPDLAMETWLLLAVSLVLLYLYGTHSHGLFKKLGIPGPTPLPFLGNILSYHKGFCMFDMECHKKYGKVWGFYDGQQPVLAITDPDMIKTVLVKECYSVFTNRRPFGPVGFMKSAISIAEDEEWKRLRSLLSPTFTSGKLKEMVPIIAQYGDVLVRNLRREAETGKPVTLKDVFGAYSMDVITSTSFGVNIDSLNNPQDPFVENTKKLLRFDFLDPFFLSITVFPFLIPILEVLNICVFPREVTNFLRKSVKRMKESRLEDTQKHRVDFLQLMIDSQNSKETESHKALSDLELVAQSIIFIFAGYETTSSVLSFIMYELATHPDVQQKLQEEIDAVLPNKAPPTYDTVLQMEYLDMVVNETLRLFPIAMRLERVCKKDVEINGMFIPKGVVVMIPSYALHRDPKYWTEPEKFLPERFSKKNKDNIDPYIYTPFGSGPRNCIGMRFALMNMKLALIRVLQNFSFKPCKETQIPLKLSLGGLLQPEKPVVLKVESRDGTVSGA
Sequence of Thyrotropin-releasing hormone receptor (Homo sapiens) (P34981 whole entry, looked up): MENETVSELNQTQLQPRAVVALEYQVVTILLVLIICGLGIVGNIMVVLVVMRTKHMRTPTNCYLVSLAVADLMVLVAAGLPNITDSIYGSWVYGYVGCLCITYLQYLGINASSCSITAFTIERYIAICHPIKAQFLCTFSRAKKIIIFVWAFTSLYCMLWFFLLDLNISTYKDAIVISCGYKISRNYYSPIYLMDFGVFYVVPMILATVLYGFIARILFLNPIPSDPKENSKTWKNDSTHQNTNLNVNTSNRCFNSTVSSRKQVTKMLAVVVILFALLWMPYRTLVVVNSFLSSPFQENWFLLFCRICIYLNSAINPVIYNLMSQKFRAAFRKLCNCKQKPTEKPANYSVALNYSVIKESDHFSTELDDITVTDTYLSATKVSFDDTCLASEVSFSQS
Sequence of Cytochrome P450 2C9 (Homo sapiens) (P11712 whole entry, looked up): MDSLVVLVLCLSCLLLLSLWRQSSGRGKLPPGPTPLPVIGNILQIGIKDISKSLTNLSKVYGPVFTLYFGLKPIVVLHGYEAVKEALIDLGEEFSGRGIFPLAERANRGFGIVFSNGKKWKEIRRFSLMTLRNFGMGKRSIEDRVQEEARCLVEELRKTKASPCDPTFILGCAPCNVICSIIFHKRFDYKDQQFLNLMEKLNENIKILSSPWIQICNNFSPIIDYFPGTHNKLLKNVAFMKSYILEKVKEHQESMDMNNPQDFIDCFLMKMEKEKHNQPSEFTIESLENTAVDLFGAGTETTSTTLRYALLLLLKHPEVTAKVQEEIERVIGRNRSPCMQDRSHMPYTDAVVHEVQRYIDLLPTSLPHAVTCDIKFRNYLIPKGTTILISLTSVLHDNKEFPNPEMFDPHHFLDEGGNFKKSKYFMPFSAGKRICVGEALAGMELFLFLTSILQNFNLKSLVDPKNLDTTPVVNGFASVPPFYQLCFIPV
Sequence of Cytochrome P450 1A2 (Homo sapiens) (P05177 whole entry, looked up): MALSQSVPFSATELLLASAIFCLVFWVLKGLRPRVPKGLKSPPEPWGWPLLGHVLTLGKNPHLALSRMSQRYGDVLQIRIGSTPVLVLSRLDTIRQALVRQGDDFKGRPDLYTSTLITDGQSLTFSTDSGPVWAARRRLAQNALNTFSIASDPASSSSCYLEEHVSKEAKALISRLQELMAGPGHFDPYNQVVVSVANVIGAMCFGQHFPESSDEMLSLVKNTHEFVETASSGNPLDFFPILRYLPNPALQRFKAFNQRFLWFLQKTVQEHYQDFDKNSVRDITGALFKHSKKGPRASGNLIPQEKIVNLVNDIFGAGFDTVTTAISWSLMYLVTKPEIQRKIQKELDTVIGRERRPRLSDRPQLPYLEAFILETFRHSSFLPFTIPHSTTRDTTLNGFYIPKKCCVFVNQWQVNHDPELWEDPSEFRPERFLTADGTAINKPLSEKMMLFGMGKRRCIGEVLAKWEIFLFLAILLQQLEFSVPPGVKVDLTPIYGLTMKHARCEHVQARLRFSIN
Sequence of Nuclear receptor subfamily 1 group I member 2 (Homo sapiens) (O75469 whole entry, looked up): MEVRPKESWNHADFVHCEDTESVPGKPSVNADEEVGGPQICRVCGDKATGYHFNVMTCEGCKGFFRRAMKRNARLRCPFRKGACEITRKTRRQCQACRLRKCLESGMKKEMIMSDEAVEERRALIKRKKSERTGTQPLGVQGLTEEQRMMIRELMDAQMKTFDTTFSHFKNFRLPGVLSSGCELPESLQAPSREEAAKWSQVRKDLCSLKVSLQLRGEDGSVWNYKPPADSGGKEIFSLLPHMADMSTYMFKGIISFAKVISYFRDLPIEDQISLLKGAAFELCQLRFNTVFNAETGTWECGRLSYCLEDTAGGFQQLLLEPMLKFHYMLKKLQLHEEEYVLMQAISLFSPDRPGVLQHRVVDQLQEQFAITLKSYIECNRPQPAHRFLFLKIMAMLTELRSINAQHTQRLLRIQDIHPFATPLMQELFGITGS
Sequence of Voltage-gated inwardly rectifying potassium channel KCNH2 (Homo sapiens) (Q12809 whole entry, looked up): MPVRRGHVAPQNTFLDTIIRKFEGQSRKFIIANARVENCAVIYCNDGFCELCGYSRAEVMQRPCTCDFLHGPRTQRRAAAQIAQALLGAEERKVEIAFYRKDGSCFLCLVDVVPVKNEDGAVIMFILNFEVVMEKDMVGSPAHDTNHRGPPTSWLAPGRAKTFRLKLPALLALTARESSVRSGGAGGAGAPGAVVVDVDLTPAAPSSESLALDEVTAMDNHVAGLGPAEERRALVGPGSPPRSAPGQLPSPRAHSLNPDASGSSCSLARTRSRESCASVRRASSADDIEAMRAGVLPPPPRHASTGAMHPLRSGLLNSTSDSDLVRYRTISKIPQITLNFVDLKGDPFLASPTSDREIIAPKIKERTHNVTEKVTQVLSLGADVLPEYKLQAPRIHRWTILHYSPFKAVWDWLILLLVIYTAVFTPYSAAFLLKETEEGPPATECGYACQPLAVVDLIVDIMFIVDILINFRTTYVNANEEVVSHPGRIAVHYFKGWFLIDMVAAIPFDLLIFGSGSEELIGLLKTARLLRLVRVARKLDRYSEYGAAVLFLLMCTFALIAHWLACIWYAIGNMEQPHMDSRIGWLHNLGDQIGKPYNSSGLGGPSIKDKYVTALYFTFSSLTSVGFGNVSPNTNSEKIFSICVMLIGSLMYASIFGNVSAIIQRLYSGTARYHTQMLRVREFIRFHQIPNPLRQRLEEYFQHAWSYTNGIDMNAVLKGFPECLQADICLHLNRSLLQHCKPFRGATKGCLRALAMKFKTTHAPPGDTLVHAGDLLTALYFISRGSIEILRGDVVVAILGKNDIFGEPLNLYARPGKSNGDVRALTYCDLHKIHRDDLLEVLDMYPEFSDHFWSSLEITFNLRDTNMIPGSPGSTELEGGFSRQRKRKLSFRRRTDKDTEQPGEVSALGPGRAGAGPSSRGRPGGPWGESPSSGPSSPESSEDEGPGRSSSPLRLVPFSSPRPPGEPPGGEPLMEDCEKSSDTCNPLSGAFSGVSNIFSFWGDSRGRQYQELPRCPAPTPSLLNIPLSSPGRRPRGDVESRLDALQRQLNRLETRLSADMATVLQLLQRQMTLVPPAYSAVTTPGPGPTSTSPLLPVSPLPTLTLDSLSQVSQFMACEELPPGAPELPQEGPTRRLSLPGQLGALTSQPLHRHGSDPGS
Sequence of Cytochrome P450 2D6 (Homo sapiens) (P10635 whole entry, looked up): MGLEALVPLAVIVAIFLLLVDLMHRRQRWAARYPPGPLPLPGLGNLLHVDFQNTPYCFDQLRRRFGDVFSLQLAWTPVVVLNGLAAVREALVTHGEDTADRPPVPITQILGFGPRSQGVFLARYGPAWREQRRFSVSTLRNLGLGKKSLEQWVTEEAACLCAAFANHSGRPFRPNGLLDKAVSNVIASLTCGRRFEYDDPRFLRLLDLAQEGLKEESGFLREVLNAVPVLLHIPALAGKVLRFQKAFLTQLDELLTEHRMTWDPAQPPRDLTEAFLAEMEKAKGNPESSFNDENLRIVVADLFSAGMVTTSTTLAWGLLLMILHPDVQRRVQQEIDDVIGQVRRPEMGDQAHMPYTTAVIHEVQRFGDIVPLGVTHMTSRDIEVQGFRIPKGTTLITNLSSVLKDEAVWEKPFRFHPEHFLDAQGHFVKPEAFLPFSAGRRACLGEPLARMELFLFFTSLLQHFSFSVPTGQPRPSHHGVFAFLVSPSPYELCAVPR
Sequence of Nuclear receptor subfamily 1 group I member 2 (Rattus norvegicus) (Q9R1A7 whole entry, looked up): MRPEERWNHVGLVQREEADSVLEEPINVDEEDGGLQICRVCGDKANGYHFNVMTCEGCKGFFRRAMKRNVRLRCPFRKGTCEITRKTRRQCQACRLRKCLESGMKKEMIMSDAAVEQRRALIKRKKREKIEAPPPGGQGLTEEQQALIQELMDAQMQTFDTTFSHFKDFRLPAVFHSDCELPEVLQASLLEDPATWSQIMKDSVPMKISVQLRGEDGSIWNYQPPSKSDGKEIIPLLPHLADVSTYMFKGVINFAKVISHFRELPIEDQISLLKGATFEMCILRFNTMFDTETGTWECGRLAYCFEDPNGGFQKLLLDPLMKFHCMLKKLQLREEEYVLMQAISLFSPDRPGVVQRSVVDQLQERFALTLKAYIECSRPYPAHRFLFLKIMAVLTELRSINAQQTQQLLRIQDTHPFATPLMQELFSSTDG

For the molecule `Cc1ccc(Nc2nccc(N(C)c3ccc4c(C)n(C)nc4c3)n2)cc1S(N)(=O)=O`, the Potency result in [1], in experiment [2], in experiment [6], in experiment [7], in experiment [9] and in experiment [10] was “inactive” each time. The Potency was 26.6 µM (active) in [3], 2.66 µM (active) in experiment [5] and 15.5 µM (active) in experiment [8]. Moreover, the molecule was classed as inactive in experiment [4].

Consider `CC(COc1ccc(C(C)(C)C)cc1)OS(=O)OCCCl` (stereo not given), for which the Potency entry in [1], in experiment [6], in experiment [8], in experiment [9], in [10] and in experiment [13] was “inactive” each time. The Potency in experiment [11] was 12.3 µM (active); in experiment [3] it was 10.9 µM (active); in [12], 15.4 µM (active); in experiment [5] it was 9.74 µM (active). In experiment [4], the molecule was called inactive.

As for `CCCOc1ccc(S(=O)(=O)N2CCN(CC)CC2)cc1-c1nc2c(CC)n(Cc3ccccn3)nc2c(=O)[nH]1`, the Potency entry in experiment [1], in [2], in experiment [3], in experiment [6] and in [9] was “inactive” throughout. Moreover, the Potency was 10.9 µM (active) in experiment [5], 3.17 µM (active) in experiment [8], 21.9 µM (active) in experiment [10] and 0.399 µM (active) in experiment [13].

Consider `CCCCC(CC)C(=O)OCCOCCOCCOCCOC(=O)C(CC)CCCC` (stereo not given), for which the Potency entry in experiment [1], in experiment [11], in experiment [3], in [12] and in [6] was “inactive” in each case. Besides, the result in experiment [4] was inactive. Besides, the Potency is 48.6 µM (active) in experiment [5]; 22.4 µM (active) in [7]; 12.6 µM (active) in [8]; 31.7 µM (active) in experiment [9]; 12.6 µM (active) in experiment [13].

In the case of `c1cnc2c(n1)CCCC2`, the Potency entry in experiment [1], in [11], in experiment [3], in experiment [12], in [5] and in experiment [6] was “inactive” in each case. Besides, the Potency result in experiment [7], in experiment [8], in experiment [9], in experiment [10] and in experiment [13] was “inactive” in each case. The outcome in [4] was inactive.

Turning to `O=Cc1c(Cl)cccc1Cl`, the Potency result in [1], in [11], in experiment [3], in experiment [12], in experiment [5] and in [6] was “inactive” each time. Besides, the Potency result in experiment [7], in experiment [8] and in experiment [10] was “inactive” in each case. The molecule was classed as inactive in experiment [4].

Regarding `CCCCCCCCCCCCCCC[C@H](O)[C@@H](N)CO`, the Potency result in experiment [1], in experiment [11], in experiment [3], in experiment [12], in experiment [5] and in [15] was “inactive” in each case. Further, the Potency result in [16], in [7], in [8], in experiment [9] and in experiment [10] was “inactive” each time. The molecule was called inactive in experiment [4]. Also, the max activation in experiment [14] was 0.49%.

As for `CCCCN(CCCC)CCCOC(=O)c1ccc(N)cc1`, the Potency result in experiment [1], in experiment [2], in experiment [3], in [12], in experiment [5] and in experiment [15] was “inactive” throughout. In addition, the Potency entry in [16], in experiment [8], in experiment [9] and in experiment [13] was “inactive” throughout. Besides, the call in experiment [4] was inactive. The max activation in experiment [14] is 0.416%. For the same molecule, the values for the Potency in experiment [6] and in experiment [10] were 0.0219 µM (active) and 9.52 µM (active), respectively.
